miR-122 inh: miR-122 sensor activation | Huh7 psiCHECK-miR122 Renilla luciferase sensor, 48 h | activation, % at 12.5 µM | actives 0.14% (n = 340,000);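 active means mean activation of 30% or more, with every replicate also reaching 30%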;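 further: higher luciferase signal means stronger suppression of miR-122 activity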
Of the large screens only hits and unclear results are named; the others gave an inactive call. Only a selection was taken, and hits are over-represented in it overall.

CCCCn1nnnc1C(c1cccc(OC)c1OC)N1CCC2(CC1)C(=O)NCN2c1ccccc1 (configuration not stated)	none
COc1ccc(NP(=O)(Oc2ccc(Cl)cc2)Oc2ccc(Cl)cc2)cc1OC	none
CC12CCC3C(CCC4(O)CC(O)CCC34C=O)C1(O)CCC2C1=CC(=O)OC1 (configuration not stated)	none
COc1cc2c(c(OC)c1OC)-c1ccc(O)c(=O)cc1C(NC(C)=O)CC2 (configuration not stated)	none
CCN(CC)S(=O)(=O)c1ccc(C)c(NCC(=O)Nc2ccc(C#N)c(Cl)c2)c1	none
Oc1ccc(/C=N/NP(=S)(c2ccccc2)c2ccccc2)cc1	none
COc1ccc(C2SCC(=O)Nc3c2c(=O)[nH]n3C2CCCCCC2)cc1 (configuration not stated)	miR-122 inh 37.0
c1ccc(-c2cc(-c3ccccc3)[n+](-c3ccccc3)c(-c3ccccc3)c2)cc1	miR-122 inh 59.2
CC(C)C(NC(=O)C(C(C)C)N(C)C)C(=O)N(C)C(C(=O)N1CCCC1C(=O)N1CCCC1C(=O)NCc1ccccc1)C(C)C (configuration not stated)	none
O=c1c2ccccc2nc(/C=C/c2ccc([N+](=O)[O-])o2)n1-c1ccc(O)cc1	none
